# Reference: ChEMBL document CHEMBL4513146, “CO-ADD screening of Karazin Kharkiv National University (Ukraine) compounds”
# Potency and affinity values are given separately.
# Assays:
# Staphylococcus aureus = conditions: Concentration 32 ug.mL-1;; ASSAY_TEST Inhibition of Bacterial Growth; detection method Absorption (OD600); MEDIA CAMHB; plate type 384well; NBS; CORNING #3640; time 18 hr
# Escherichia coli = conditions: Concentration 32 ug.mL-1;; ASSAY_TEST Inhibition of Bacterial Growth; detection method Absorption (OD600); MEDIA CAMHB; plate type 384well; NBS; CORNING #3640; time 18 hr
SMILES,Inhibition (Staphylococcus aureus) [%],Inhibition (Escherichia coli) [%]
CCc1nnc2c(SCC(=O)Nc3cccc(C(C)=O)c3)nc3ccccc3n12,2.41,4.71
COc1ccc(NC(=O)Cn2nc3c(N4CC(C)CC(C)C4)nccn3c2=O)c(OC)c1 (centres undefined),18.35,1.24
CCCCN(C)c1ccc2nnc(CCc3nc(-c4ccc(C(F)(F)F)cc4)no3)n2n1,7.8,-3.35
Cc1ccccc1Oc1nccn2c(=O)n(CC(=O)Nc3cc(Cl)ccc3Cl)nc12,0.32,-4.76
COc1cccc(-n2ccn3c(SCC(=O)Nc4ccccc4Cl)nnc3c2=O)c1,11.46,-4.64
O=c1c2nn(Cc3ccc(F)cc3)c(=O)n2ccn1-c1ccccc1,14.99,-4.05
Cc1nnc2ccc(S(=O)(=O)N(Cc3ccccc3)c3cccc(F)c3)cn12,2.5,-6.96
O=C(Cn1nc2ccc(-c3ccccc3)nn2c1=O)Nc1ccc(F)c(Cl)c1,7.52,-1.06
Cc1ccc(Nc2cc(C)n3c(=O)n(CCOc4ccc(F)cc4)nc3n2)cc1,8.99,-0.82
CC(C)Cn1c(=O)c2sccc2n2c(=O)n(Cc3ccc(Br)cc3)nc12,2.7,-6.62
Cc1cc(C)c(NC(=O)Cn2nc3ccc(Sc4cccc(F)c4)nn3c2=O)c(C)c1,3.74,-5.92
COc1cc(NC(=O)Cn2nc3ccc(C(=O)NCc4ccccc4)cn3c2=O)cc(OC)c1OC,-6.97,-8.69
COc1ccc(CNC(=O)Cn2nc3c(Oc4cccc(C)c4C)nccn3c2=O)cc1,-12.87,0.86
COc1ccc(-c2cc3c4nn(CC(=O)Nc5cc(Cl)ccc5C)c(=O)n4ccn3n2)cc1,5.04,1.53
Cc1nnc2c(SCC(=O)Nc3ccc4c(c3)OCCO4)nc3ccccc3n12,5.53,3.38
COc1ccc(CNC(=O)Cn2nc3c(SC4CCCCC4)nccn3c2=O)cc1,8.37,-2.77

SMILES,Inhibition (Staphylococcus aureus) [%],Inhibition (Escherichia coli) [%]
O=C(Cn1nc2c3c4c(sc3ncn2c1=O)CCCC4)NCCc1ccc(Cl)cc1,7.1,2.28
COC(=O)c1ccc(NC(=O)CSc2nnc3c4cc(-c5ccc(OC)cc5)nn4ccn23)cc1,8.99,0.03
O=c1c2sccc2n2c(=O)n(Cc3cccc(C(F)(F)F)c3)nc2n1Cc1cccs1,22.09,2.86
CCOC(=O)c1ccccc1NC(=O)Cn1nc2c(Oc3cccc(OC)c3)nccn2c1=O,-10.31,1.57
CCc1ccccc1NC(=O)Cn1c(=O)c2nnc(C(C)C)n2c2ccccc21,5.45,0.46
Cc1ccc(-c2nnc3c(=O)n(CC(=O)Nc4cc(C)cc(C)c4)c4ccccc4n23)cc1,10.86,0.18
CC(C)c1nnc2c(=O)n(CC(=O)Nc3ccc(Cl)cc3)c3ccccc3n12,11.52,1.04
CCc1ccc(N(Cc2ccc(F)cc2)S(=O)(=O)c2cccn3c(C)nnc23)cc1,6.87,-8.04
CN(C(=O)Cn1nc2nc(Nc3ccc(F)cc3)ccn2c1=O)c1ccccc1,-13.79,-1.66
Cc1cc2nn(CC(=O)NCc3ccccc3)c(=O)n2c(Nc2ccc(C)c(F)c2)n1,-14.43,-0.54
COc1ccc(NC(=O)C(C)Sc2nnc3c(=O)n(-c4ccc(C)c(C)c4)ccn23)cc1 (centres undefined),7,-4.16
COc1cccc(-n2ccn3c(SCC(=O)c4ccc(F)cc4)nnc3c2=O)c1,13.82,-3.39
CCC(C)NC(=O)c1ccc2c(=O)n(CCC(C)C)c3nn(CC#N)c(=O)n3c2c1 (centres undefined),11.05,-1.24
CC(C)(C)OC(=O)N1CCC(NC(=O)CCc2nnc3ccc(-c4ccccc4)nn23)CC1,1.31,-5.19
CCc1nnc2c(S(=O)(=O)N(Cc3cc(F)cc(F)c3)c3ccc(C)cc3)cccn12,10.46,-5.17
Cc1cc(C)c(NC(=O)Cn2c(=O)c3nnc(C(C)C)n3c3ccccc32)c(C)c1,15.71,3.04
